Assay results reported in PubChem BioAssay.
The source made the active and inactive calls.

What was measured:
[1] = optical density shifts of acrAB sulA E. coli – strain DRC41, OD650, 48 h, E. coli filamentation inducer project, primary screen (AID 1152); settings: higher = more signal, called active from +8 up or from −8 down;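 also: E. coli MC1000 strain DRC41 lacking acrAB efflux pump and sulA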
[2] = probe aLefty1 binding on compound microarray – biochemical, small-molecule microarray, 635/667 nm fluorescence, primary screen (AID 1153); settings: higher = more signal;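 also: score merges spot fluorescence with signal-to-noise ratio from the scanned slide images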
[3] = plasmodial surface anion channel blockers, osmotic lysis – cell-based, P. falciparum Indochina, OD700, 1 h, primary screen (AID 1154); settings: P. falciparum Indochina infected RBC osmotic lysis, higher = more signal, called active from +8 up or from −8 down
[4] = plasmodial surface anion channel blockers, osmotic lysis – cell-based, P. falciparum Indochina, OD700, 2 h, primary screen (AID 1155);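 also: lysis reports solute entry through the parasite surface anion channel PSAC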; settings: P. falciparum Indochina infected erythrocytes, higher = more signal, called active from +8 up or from −8 down
[5] = changes in parasitized red cell lysis, either direction – P. falciparum Indochina, OD700, 3 h, PSAC antagonist project, primary screen (AID 1156); settings: P. falciparum-infected erythrocytes, osmotic lysis, higher = more signal, called active from +8 up or from −8 down
[6] = plasmodial surface anion channel blockers, osmotic lysis – cell-based, P. falciparum Indochina, OD700, 18 h, primary screen (AID 1157); settings: P. falciparum Indochina infected erythrocytes, osmotic lysis OD700, 18 h; higher = more signal, called active from +8 up or from −8 down
[7] = S6 kinase pathway phospho-S6 level changes – cell-based, A549, cytoblot, luminescence, serum-stimulated, primary screen (AID 1158); settings: 5 h, higher = more signal;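 also: serum-stimulated A549 lung adenocarcinoma cells; signal is phosphorylated S6 detected by cytoblot immunostaining with HRP secondary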
[8] = target: NADPH oxidase 2 (Homo sapiens) (UniProt P04839); assay: compounds shifting NOX2 Amplex Red fluorescence – cell-based, HEK293-NOX2, PMA-stimulated, NOX inhibitor project, primary screen (AID 1159); settings: 45 min, higher = more signal, called active from +8 up or from −8 down; also: test concentration not given here
[9] = target: NADPH oxidase 4 (Homo sapiens) (UniProt Q9NPH5); assay: compounds shifting NOX4 Amplex Red fluorescence – cell-based, HEK293-NOX4, tetracycline-induced, NOX inhibitor project, primary screen (AID 1160); settings: HEK293-NOX4, Amplex Red H2O2 fluorescence, 45 min; higher = more signal, called active from +8 up or from −8 down
[10] = target: NADPH oxidase 5 (Homo sapiens) (UniProt Q96PH1); assay: compounds shifting NOX5 Amplex Red fluorescence – cell-based, HEK293-NOX5, NOX inhibitor project, primary screen (AID 1161); settings: HEK293-NOX5, ionomycin, 45 min, higher = more signal
[11] = compound effects on lung adenocarcinoma cell viability – A549, calcein-AM fluorescence, 48 h, basal, profiling panel (AID 1162); settings: higher = more signal; also: test concentration not given here
[12] = compound effects on differentiated 3T3-L1 adipocyte viability – cell-based, 3T3-L1 adipocytes, calcein-AM fluorescence, 48 h, basal, profiling panel (AID 1163); settings: 3T3-L1 adipocytes viability, higher = more signal; also: test concentration not given here
[13] = compound effects on hepatocellular carcinoma cell viability – HepG2, calcein-AM fluorescence, 48 h, basal, profiling panel (AID 1164); settings: higher = more signal; also: test concentration not given here
[14] = compound effects on multiple myeloma cell viability – MM1S, calcein-AM fluorescence, 48 h, basal, profiling panel (AID 1165); settings: higher = more signal;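 also: viability of MM1S multiple myeloma cells under basal unstimulated conditions; test concentration not given here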
[15] = calcein-AM signal in unstimulated myeloma cells – cell-based, calcein-AM fluorescence, 48 h, PK04 Diversity Set, profiling panel (AID 1166); settings: RPMI8226 myeloma viability, higher = more signal;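 also: cells grown under basal conditions without added stimulus; test concentration not given here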
[16] = JC-1 mitochondrial signal, unstimulated HepG2 cells – cell-based, JC-1 fluorescence, 24 h, 100 nL compound, profiling panel (AID 1167); settings: HepG2 mitochondrial potential, higher = more signal; also: test concentration not given here
[17] = JC-1 mitochondrial signal, unstimulated adipocytes – cell-based, JC-1 fluorescence, 3T3-L1 adipocytes, 24 h, 100 nL compound, profiling panel (AID 1168); settings: JC-1 mitochondrial fluorescence, higher = more signal, called active from +8 up or from −8 down; also: test concentration not given here
[18] = JC-1 mitochondrial signal, unstimulated myeloma cells – cell-based, JC-1 fluorescence, RPMI8226, 24 h, 100 nL compound, profiling panel (AID 1169); settings: JC-1 mitochondrial potential fluorescence, higher = more signal; also: test concentration not given here
[19] = JC-1 mitochondrial signal, unstimulated MM1S myeloma – cell-based, JC-1 fluorescence, 24 h, 100 nL compound, profiling panel (AID 1170); settings: MM1S mitochondrial potential, higher = more signal; also: test concentration not given here
[20] = resazurin metabolic signal in A549 cells – cell-based, resazurin fluorescence, 24 h, PK04 Diversity Set, profiling panel (AID 1171); settings: A549 viability, higher = more signal, called active from +8 up or from −8 down; also: test concentration not given here

NADPH oxidase 5 (Homo sapiens), sequence (Q96PH1 whole entry, looked up): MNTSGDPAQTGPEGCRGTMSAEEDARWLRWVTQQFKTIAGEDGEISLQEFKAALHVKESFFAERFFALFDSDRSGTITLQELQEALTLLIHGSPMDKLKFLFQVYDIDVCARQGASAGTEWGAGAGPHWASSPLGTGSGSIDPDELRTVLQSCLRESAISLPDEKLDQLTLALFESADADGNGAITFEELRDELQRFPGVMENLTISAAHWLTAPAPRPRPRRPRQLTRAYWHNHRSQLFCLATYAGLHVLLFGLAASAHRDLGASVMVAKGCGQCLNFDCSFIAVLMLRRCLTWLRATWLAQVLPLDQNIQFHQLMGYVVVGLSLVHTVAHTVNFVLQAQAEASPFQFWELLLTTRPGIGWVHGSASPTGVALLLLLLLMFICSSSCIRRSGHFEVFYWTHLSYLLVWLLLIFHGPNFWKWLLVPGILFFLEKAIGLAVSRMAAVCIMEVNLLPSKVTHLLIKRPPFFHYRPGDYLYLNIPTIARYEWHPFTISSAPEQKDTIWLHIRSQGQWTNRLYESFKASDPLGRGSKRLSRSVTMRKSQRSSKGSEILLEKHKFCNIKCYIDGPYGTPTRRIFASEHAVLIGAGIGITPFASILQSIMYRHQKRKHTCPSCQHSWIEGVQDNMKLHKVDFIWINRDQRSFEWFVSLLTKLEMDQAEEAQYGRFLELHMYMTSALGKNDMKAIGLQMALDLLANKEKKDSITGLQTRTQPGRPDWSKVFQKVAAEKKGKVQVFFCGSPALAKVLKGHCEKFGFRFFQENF
NADPH oxidase 2 (Homo sapiens), sequence (P04839 whole entry, looked up): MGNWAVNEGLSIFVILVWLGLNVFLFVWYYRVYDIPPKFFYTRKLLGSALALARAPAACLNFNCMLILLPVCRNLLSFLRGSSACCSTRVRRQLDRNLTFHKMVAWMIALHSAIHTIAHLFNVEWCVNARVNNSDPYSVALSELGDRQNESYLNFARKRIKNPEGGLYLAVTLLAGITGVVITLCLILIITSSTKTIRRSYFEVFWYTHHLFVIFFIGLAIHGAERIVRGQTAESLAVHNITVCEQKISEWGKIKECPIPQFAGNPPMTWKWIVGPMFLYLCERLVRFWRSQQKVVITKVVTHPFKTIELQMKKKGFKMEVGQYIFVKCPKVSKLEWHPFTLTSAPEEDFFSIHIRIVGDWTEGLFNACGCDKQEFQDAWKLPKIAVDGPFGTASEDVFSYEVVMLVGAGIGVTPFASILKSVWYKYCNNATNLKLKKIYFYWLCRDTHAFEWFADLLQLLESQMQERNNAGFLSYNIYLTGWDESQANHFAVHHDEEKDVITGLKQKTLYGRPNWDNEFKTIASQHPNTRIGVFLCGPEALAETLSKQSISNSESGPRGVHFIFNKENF
NADPH oxidase 4 (Homo sapiens), sequence (Q9NPH5 whole entry, looked up): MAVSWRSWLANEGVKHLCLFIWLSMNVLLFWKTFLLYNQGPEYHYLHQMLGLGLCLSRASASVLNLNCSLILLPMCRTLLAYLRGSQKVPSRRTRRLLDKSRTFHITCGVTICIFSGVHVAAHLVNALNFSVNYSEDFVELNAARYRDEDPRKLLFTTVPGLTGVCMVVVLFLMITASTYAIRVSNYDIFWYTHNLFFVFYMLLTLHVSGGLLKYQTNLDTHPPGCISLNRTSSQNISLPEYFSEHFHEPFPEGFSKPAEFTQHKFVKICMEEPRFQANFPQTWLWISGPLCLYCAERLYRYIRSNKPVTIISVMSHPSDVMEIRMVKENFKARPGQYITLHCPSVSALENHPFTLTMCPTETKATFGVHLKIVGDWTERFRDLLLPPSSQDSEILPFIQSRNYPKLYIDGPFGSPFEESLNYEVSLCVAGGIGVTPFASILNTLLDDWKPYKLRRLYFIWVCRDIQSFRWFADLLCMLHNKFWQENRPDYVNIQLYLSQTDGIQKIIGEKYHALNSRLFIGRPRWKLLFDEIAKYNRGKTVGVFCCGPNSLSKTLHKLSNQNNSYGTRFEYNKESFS

Compound	z-score [1]	composite z-score [2]	z-score [3]	z-score [4]	z-score [5]	z-score [6]	z-score [7]	z-score [8]	z-score [9]	z-score [10]	z-score [11]	z-score [12]	z-score [13]	z-score [14]	z-score [15]	z-score [16]	z-score [17]	z-score [18]	z-score [19]	z-score [20]
CC[C@@H]1[C@H]2C3C(=O)N(CC)C(=O)C3CC(=O)[C@H]2[C@H](c2ccc(C)cc2)N1S(=O)(=O)c1ccc(C)cc1 (stereo not given in full)	-0.272 (inactive)	0.0026	2.27 (inactive)	1.99 (inactive)	0.925 (inactive)	1.3 (inactive)	-0.12	0.5 (inactive)	0.458 (inactive)	0.0674	-0.138	-0.303	-0.581	0.453	-0.144	0.248	0.438 (inactive)	0.485	-1.02	-0.0875 (inactive)
CC[C@H]1C2=C3C(CC[C@H]4C(OCc5ccc(F)cc5C(F)(F)F)OC[C@](C)([C@@H]34)N(C(=O)OC(C)(C)C)C2)C2COC(=O)OCC21 (stereo not given in full)	-2.17 (inactive)	0.513	1.28 (inactive)	0.584 (inactive)	1.63 (inactive)	0.91 (inactive)	-0.445	-0.582 (inactive)	-1.74 (inactive)	-1.5	-0.195	-0.412	0.478	-2.9	-4.68	-0.492	-1.41 (inactive)	-0.0899	-1.45	-0.186 (inactive)
COCCCNC(=O)[C@@]1(Sc2ccc(C)cc2)CC(=O)N(C2Cc3ccccc3C2)[C@@H]1c1ccc(CO)cc1I	-0.713 (inactive)	-0.0366	4.51 (inactive)	0.427 (inactive)	-0.23 (inactive)	-0.0133 (inactive)	0.224	2.2 (inactive)	-1.15 (inactive)	1.23	-0.126	-0.175	-0.65	-2.45	-2.27	-0.188	-0.0568 (inactive)	-0.294	-1.34	-0.3 (inactive)
O=C1c2ccccc2[C@](Cc2ccccc2I)(C(=O)NCCN2CCOCC2)[C@H](c2ccc(CO)cc2)N1Cc1ccccc1	-0.381 (inactive)	0.641	4.18 (inactive)	0.815 (inactive)	-0.188 (inactive)	0.352 (inactive)	-0.0041	0.744 (inactive)	0.91 (inactive)	0.665	-0.0426	0.193	1.14	0.211	-0.347	0.642	0.421 (inactive)	0.231	-0.462	0.0188 (inactive)
Cc1ccc(S[C@]2(C(=O)NC(C)C)CC(=O)N(C3Cc4ccccc4C3)[C@@H]2c2ccc(CO)cc2I)cc1	0.135 (inactive)	-0.788	8.47 (active)	1.39 (inactive)	1.67 (inactive)	0.13 (inactive)	-0.086	1.87 (inactive)	-1.89 (inactive)	1.23	0.6	-0.345	0.425	-1.7	-1.29	0.221	-0.277 (inactive)	-0.697	-2.19	-0.526 (inactive)
CN1C(=O)[C@@]2(CCS(=O)(=O)c3ccccc3)N=C(c3ccc(OCCCO)cc3)O[C@H]2c2ccccc21	0.583 (inactive)	-0.0003	30.1 (active)	23.3 (active)	0.141 (inactive)	0.914 (inactive)	0.836	-2.59 (inactive)	0.479 (inactive)	-0.917	0.524	1.1	-0.0319	-0.624	-0.517	0.214	0.426 (inactive)	-0.776	0.111	-0.254 (inactive)
COc1ccc(C(O)C2C=CC3C(=O)N(c4ccccc4)C(=O)C3N2Nc2ccc(C#N)cc2)c2ccccc12 (stereo not given)	-1.2 (inactive)	0.481	9.06 (active)	2.06 (inactive)	0.361 (inactive)	1.44 (inactive)	-1.03	-1.44 (inactive)	-3.09 (inactive)	-2.29	-0.716	-1.07	0.66	0.395	-1.04	-1.56	-0.246 (inactive)	0.423	-0.117	0.0226 (inactive)
CC(C)(C)OC(=O)CC[C@]1(C(=O)O)N=C(c2ccc(OCCCO)cc2)O[C@H]1c1ccccc1CN=[N+]=[N-]	0.59 (inactive)	0.0355	16.3 (active)	1.36 (inactive)	0.0614 (inactive)	0.594 (inactive)	0.172	0.433 (inactive)	1.01 (inactive)	1	0.61	-0.788	0.682	0.519	0.375	1.43	1.05 (inactive)	-0.697	-0.738	-0.245 (inactive)
COC(=O)[C@]1(CCS(=O)(=O)c2ccccc2)N=C(c2ccc(OCCCO)cc2)O[C@@H]1c1ccccc1CN=[N+]=[N-]	-2.11 (inactive)	0.15	30.4 (active)	28 (active)	1.82 (inactive)	5.19 (inactive)	-0.505	-5.83 (inactive)	-1.31 (inactive)	-3.08	-2.82	0.65	-2.94	-3.4	-3.15	-1.05	-1.02 (inactive)	-1.08	-1.88	-4.11 (inactive)
COCCOC(=O)N1C(=O)[C@@]2(c3cc(C#CC4(O)CCCCCC4)ccc31)[C@H](C(=O)N1CCCCCCC1)[C@H]1C(=O)O[C@H](c3ccccc3)[C@H](c3ccccc3)N1[C@@H]2c1ccc(OCCO)cc1	1.08 (inactive)	2.64	5.11 (inactive)	2.64 (inactive)	0.539 (inactive)	1.27 (inactive)	-0.108	0.738 (inactive)	0.507 (inactive)	1.36	0.364	1.85	0.783	-1.62	-2.6	-0.914	-2.37 (inactive)	-0.693	-0.756	1.08 (inactive)
CCOC(=O)[C@H]1C/C=C/C[C@H](C(=O)OCC)C(=O)O[C@H]2[C@@H](OC)O[C@H](CO)[C@@H](OC(=O)Nc3ccc(OC)cc3)[C@@H]2OC1=O	1.04 (inactive)	0.104	0.736 (inactive)	-0.0928 (inactive)	-0.0986 (inactive)	0.385 (inactive)	-0.0056	-2.43 (inactive)	-1.29 (inactive)	-1.99	2.98	0.202	1.12	-0.465	-0.274	1.89	1.84 (inactive)	-0.292	-0.998	-1.29 (inactive)
CC=CC(O)C1C=CC2C(=O)N(C)C(=O)C2N1N1CCCCC1 (stereo not given)	-1.81 (inactive)	-0.0359	0.974 (inactive)	1.18 (inactive)	-0.343 (inactive)	0.801 (inactive)	-1.01	-0.605 (inactive)	-0.473 (inactive)	-1.96	-0.0516	-2.06	-0.843	-0.714	-0.922	-1.52	-1.36 (inactive)	-0.615	-0.00172	-0.232 (inactive)
Cc1ccc(S[C@]2(C(=O)NC(C)C)CC(=O)N(Cc3ccccc3C(F)(F)F)[C@@H]2c2ccc(CO)cc2I)cc1	0.346 (inactive)	0.135	11.2 (active)	0.141 (inactive)	1.03 (inactive)	-0.945 (inactive)	2.05	0.95 (inactive)	-3.44 (inactive)	-1.78	0.0252	0.384	-0.933	-2.38	-3.2	-0.361	-0.123 (inactive)	-0.399	-2.48	1.32 (inactive)
CN(C)CCCNC(=O)[C@@]1(C)c2ccccc2C(=O)N(Cc2cc(C(F)(F)F)cc(C(F)(F)F)c2)[C@H]1c1ccc(CO)cc1	-1.2 (inactive)	-0.147	2.37 (inactive)	-0.0111 (inactive)	2.17 (inactive)	0.327 (inactive)	0.16	0.0342 (inactive)	-1.35 (inactive)	-2.64	-0.434	0.157	0.221	-0.309	-2.36	1.31	-0.36 (inactive)	-0.0152	-0.279	-0.832 (inactive)
CC(C)(C)OC(=O)CC[C@]1(C(=O)N2CCOCC2)N=C(c2ccc(OCCCO)cc2)O[C@H]1c1ccccc1	1.12 (inactive)	0.0468	22.9 (active)	5.18 (inactive)	1.05 (inactive)	0.815 (inactive)	-0.208	-0.291 (inactive)	-0.457 (inactive)	-0.474	0.134	0.233	1.01	1.38	0.0928	0.839	0.453 (inactive)	0.0149	-0.703	-0.743 (inactive)
CC(=O)n1cc(C(O)C2C=CC3C(=O)N(c4ccccc4)C(=O)C3N2Nc2ccccc2)c2ccccc21 (stereo not given)	-1.45 (inactive)	0.681	20.1 (active)	2.76 (inactive)	1.12 (inactive)	-0.568 (inactive)	1.32	-3.07 (inactive)	-4.86 (inactive)	-4.68	-0.8	0.174	0.374	-1.06	-1.19	-2.16	-0.349 (inactive)	-0.502	-0.969	-1.05 (inactive)
